Assay outcomes from PubChem.
Rows were chosen to be rich in hits. Some 21% of all compounds tested hit in one or more screens of this group.
NS1 inh = blocks influenza NS1 protein function; Potency, µM (series often up to 46.1 µM); AID 2326; 270,000 compounds, 0.4% hits; calls by dose curve; also: actives are rising curves; nearly all actives have a fitted effect of over 50% in size
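Recovery from NS1-induced slow growth read by OD600 in budding yeast switched to galactose assay medium (pH 6.0, -URA) at 1:100 dilution. Compound 23 nl per well; the matching strain lacking NS1 serves as control.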
Pf growth 48h = P. falciparum growth inhibition at 48 hours (one generation). P. falciparum luciferase growth in erythrocytes, 48 h. Potency, µM (doses to about 28.7 µM), hits mostly inhibitors. 310,000 compounds, 5.9% hits
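Read-out is firefly luciferase luminescence from an integrated reporter in P. falciparum, so falling signal marks reduced parasite growth. Infected erythrocytes were at 2% hematocrit and 0.1% parasitemia (final) in Albumax-supplemented RPMI 1640.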
Shiga inhibitor = blocks Shiga toxin action in Vero cells; AID 2315; 290,000 compounds, 9.2% hits; inhibition, % at 38.7 µM; Vero cells, Shiga toxin protein synthesis inhibition reporter; in the data active = inhibition mostly above about 28%, no sharp cut-off; inactive = mostly below about 43%
CHX counter = affects cycloheximide protein synthesis inhibition readout, counter-screen; cell reporter, cycloheximide protein synthesis inhibition counterscreen; max response, %; 300,000 compounds, 12% hits; AID 2314; in the data active = max response mostly above about 13%, no sharp cut-off; inactive = mostly below about 14%; also: read at 38.3 µM for the half of the compounds with a filed dose
Pf growth 96h = inhibits malaria parasite growth, 96 h; P. falciparum luciferase reporter growth, 96 h; Potency, µM (doses to about 28.7 µM), hits mostly inhibitors; 320,000 compounds, 6.9% hits; AID 504834
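Luminescence readout: decreased luciferase signal marks inhibited growth of reporter-expressing P. falciparum in infected red cells (2% hematocrit, 0.05% parasitemia final), exposed to compound two generations (96 h, 37 C, 5% CO2).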
Large screens that a line does not name were inactive. Unless noted, calls follow the shape of the dose curve; as a rule, active = well fitted inhibition curve with a large enough effect; inconclusive = small, poorly fitted or top-dose-only effect, or another doubt; inactive = no such curve, though single readings can be large or run the other way.

CC[C@@H](C)[C@@H](CO[C@@H](Cc1ccccc1)C(=O)N[C@@H](CCS(C)(=O)=O)C(=O)OC(C)C)NC[C@@H](N)CS	none (no result: NS1 inh, Pf growth 48h, Pf growth 96h)
O=c1sc2ccccc2n1CCCOc1ccccc1	Shiga inhibitor 119, CHX counter 42
COc1cccc(C(=O)N=c2sc3c(C)ccc(OC)c3n2C)c1	Shiga inhibitor 49, CHX counter 45
O=C(COC(=O)Cc1ccccc1F)NNC(=O)c1ccc([N+](=O)[O-])cc1	none (no result: NS1 inh, Shiga inhibitor, CHX counter)
O=C(c1cccc(N2C(=O)C3CC=CCC3C2=O)c1)N1CCCCCC1 (centres undefined)	Pf growth 96h 0.17µM
Cc1ccc(-c2ccc(/C=N/NC(=O)c3ccccc3O)o2)cc1	Pf growth 48h 0.59µM, Pf growth 96h 0.83µM
COc1cccc(CNc2ncnc3cc(Cl)ccc23)c1	Pf growth 48h inconclusive
O=C(COC(=O)c1cccnc1Cl)NCc1ccc2c(c1)OCO2	none
Cc1ccc(Cn2nnnc2CN2CCC(n3nnc4cc(C(F)(F)F)ccc43)CC2)cc1	Pf growth 48h inconclusive
COc1ccc(C2=NOC(Cn3nc(C(=O)NCC4CC4)cc3-c3ccccc3)C2)cc1 (centres undefined)	Pf growth 48h inconclusive, Pf growth 96h 9.28µM (no result: NS1 inh, Shiga inhibitor, CHX counter)
O=C(O)c1cc2nc(C3CC3)cc(C(F)(F)F)n2n1	none (no result: Pf growth 48h)
CC(Sc1nncs1)C(=O)Nc1ccc2c(c1)OCCO2 (centres undefined)	none (no result: NS1 inh, Shiga inhibitor, CHX counter)
CC1CN(C(=O)c2cc(-c3ccc(Cl)s3)nc3ccccc23)CC(C)O1 (centres undefined)	Pf growth 48h inconclusive (no result: NS1 inh, Shiga inhibitor, CHX counter)
CN(CC(=O)N(C)CC(=O)Nc1c(Cl)cccc1Cl)Cc1ccc(Br)s1	none (no result: NS1 inh, Shiga inhibitor, CHX counter)
CCc1cc2c(s1)c1cnn(Cc3ccccc3F)c(=O)c1n2C	none (no result: NS1 inh, Pf growth 48h, Pf growth 96h)
Cc1cccc2nc(-c3ccco3)c(Nc3ccc4c(c3)OCO4)n12	Pf growth 48h inconclusive, CHX counter 31, Pf growth 96h inconclusive (no result: NS1 inh)
COC(=O)[C@@H]1C[C@@H]2CC[C@@H](O)C[C@@H]2N1Cc1ccc(N2CCN(C)CC2)cc1	none
O=C(Nc1ccc2c(c1)OCCO2)c1c(F)c(F)c(F)c(F)c1F	CHX counter 17
CCOC(=O)c1[nH]c(C)c(C(=O)NCCC2=CCCCC2)c1C	Pf growth 96h 5.2µM
Cc1ccc(C(=O)NC(C)c2nnc(SCC(=O)NC3CCCC3)n2C)cc1 (centres undefined)	Pf growth 96h inconclusive
COc1cc(Cl)c(C)cc1N1C(=O)CN(Cc2ccccc2)C1=S	Pf growth 48h inconclusive
Cc1ccc(C(=O)N2CCN(c3ccc(N4CCOCC4)nn3)CC2)cc1C	Pf growth 96h 5.2µM (no result: NS1 inh, Shiga inhibitor, CHX counter)
CCOc1ccc(-n2ccnc2SCC(=O)Nc2cc(C)on2)cc1	none (no result: NS1 inh)
COc1ccc(/C=C/C(=O)OCC(=O)c2c(N)n(C)c(=O)n(C)c2=O)c(OC)c1	none
Cc1ccc2cc(C(c3nnnn3C(C)(C)C)N3CCCCCC3)c(=O)[nH]c2c1 (centres undefined)	Pf growth 48h inconclusive, Pf growth 96h inconclusive
COc1ccc(S(=O)(=O)NC2CCCCC2)c(C)c1C	none
CC(C)CC(COCc1cccc(Cl)c1)N1CCN(C(=O)c2ccc(C(F)(F)F)cc2)CCC1=O (centres undefined)	Pf growth 48h 13.1µM, Pf growth 96h 7.38µM
O=c1[nH]nc(-c2ccc(F)cc2)cc1-c1ccccc1	Pf growth 96h inconclusive
COCCn1c(=O)[nH]c2cc(C(=O)Nc3nnc(C)s3)ccc21	none
NC(=O)c1cccc2c3c([nH]c12)CCCC3	Shiga inhibitor 86.5, CHX counter 35.8
Cc1csc(SC(C)C(=O)NCC2CCCCC2)n1 (centres undefined)	Pf growth 96h inconclusive (no result: NS1 inh)
O=C(c1ccccc1Cl)N(C(=O)c1ccccc1Cl)c1nccc(-c2cccs2)n1	none
CSC[C@H](NC(=O)COc1cc2c(c3oc(=O)c(C)c(C)c13)CCC(C)(C)O2)C(=O)O	none
C=CCNC(=O)c1onc(CSc2cccc(OC)c2)c1C(=O)O	NS1 inh inconclusive
Cc1ccnc(NC(=O)c2cccc(NS(=O)(=O)c3ccccc3C)c2)c1	none (no result: Pf growth 96h)
COc1cccc(CCc2nnc(CCC(=O)NC(C)Cc3cccs3)o2)c1 (centres undefined)	none
O=C(Oc1ccc2c(c1)OCC2=O)c1ccccc1	Shiga inhibitor active, CHX counter 44 (no result: Pf growth 96h)
CCCC(=O)Nc1nnc(/C=C/c2ccccc2)s1	Shiga inhibitor 40, CHX counter 26, Pf growth 96h inconclusive
O=C(c1cccs1)N1CCN(c2ccccc2)CC1	none (no result: NS1 inh)
CC#CC(=O)NCC1(N(C)Cc2ccccc2)Cc2ccccc2C1	Pf growth 96h 7.4µM
CCN(CC)S(=O)(=O)c1ccc(N2CCOCC2)c(NC(=O)c2cccc3ccccc23)c1	NS1 inh inconclusive, Pf growth 48h inconclusive, Pf growth 96h inconclusive
O=C(NCc1cccnc1)c1cc2nc(-c3cccs3)cc(C(F)(F)Cl)n2n1	none (no result: NS1 inh)
C=CCn1c(O)c(N=Nc2c(C)n(C)n(-c3ccccc3)c2=O)c(=O)[nH]c1=S	Pf growth 96h 6.6µM
COc1ccc(CCNC(=O)c2nonc2N)cc1OC	Pf growth 96h 4.1µM
CCCOc1ccc(/C(O)=C2/C(=O)C(=O)N(CCN(C)C)C2c2ccco2)cc1 (centres undefined)	Shiga inhibitor 74, CHX counter 37, Pf growth 96h inconclusive
COCCn1c(N)c(N(Cc2ccccc2)C(=O)CSCC(=O)Nc2ccc(C)cc2)c(=O)[nH]c1=O	none (no result: NS1 inh, Shiga inhibitor, CHX counter)
C/C(CC(=O)Nc1cc(C)ccn1)=N\NC(=O)c1ccncc1	CHX counter 8.6
CC(Oc1ccc2c3c(c(=O)oc2c1)CCCC3)C(=O)NCc1ccncc1 (centres undefined)	Pf growth 96h inconclusive
Cc1ccc(NC(=O)Cc2nc(CN(C)CC(=O)Nc3ccc(C)cc3)cs2)cc1	Pf growth 48h 13µM, Pf growth 96h inconclusive (no result: NS1 inh, Shiga inhibitor, CHX counter)
Cc1cccc(Cn2cnc3c(nnn3Cc3ccc(Cl)cc3)c2=O)c1	Pf growth 48h inconclusive, Pf growth 96h 4.1µM
OC1OC[C@@H](O)[C@@H](O)[C@@H]1O (some centres undefined)	none (no result: NS1 inh, Pf growth 48h, Pf growth 96h)
O=C(Nc1ccccc1)Nc1ccc(F)c([N+](=O)[O-])c1	Pf growth 48h inconclusive, Shiga inhibitor 46, CHX counter 45
Clc1ccc(-c2cc(C3CCNCC3)[nH]n2)cc1	Pf growth 48h inconclusive, Pf growth 96h inconclusive (no result: NS1 inh)
CC(=O)Oc1ccc(C(=O)Nc2ccc3c(c2)C(=O)N(CCC(=O)O)C3=O)cc1	Pf growth 96h 12µM (no result: Pf growth 48h)
COC(=O)c1c(NC(=O)c2cccc(N3C(=O)CCC3=O)c2)sc2c1CCN(C(C)=O)C2	Pf growth 96h 9.3µM
COc1ccc2[nH]cc(/C=C/C(=O)c3ccccc3)c2c1	Shiga inhibitor 131, CHX counter 105
CCc1cc2c(=O)c(-c3nc4ccccc4n3C)c(COCC(=O)O)oc2cc1O	none
O=C(Nc1ccc(N2CCN(C(=O)c3ccco3)CC2)cc1)c1ccc(Br)cc1	Pf growth 48h inconclusive, Pf growth 96h inconclusive
CCc1ccc(C2CC(=O)N(c3ccc(F)cc3)C3=C2C(=O)OC3)cc1 (centres undefined)	Pf growth 96h inconclusive (no result: NS1 inh)
N#C/C(=C\c1ccc(OCc2ccccc2)cc1)C(N)=O	Shiga inhibitor 90, CHX counter 24 (no result: NS1 inh)
COc1ccc(NS(=O)(=O)c2ccc3oc(SC(C)C(N)=O)nc3c2)cc1 (centres undefined)	Pf growth 48h 2.33µM, Pf growth 96h 4.65µM
Nc1nc(CSCCO)nc(Nc2ccccc2)n1	none
Cn1c(N2CCOCC2)c(/C=N/OC(=O)c2ccc(F)cc2)c2ccccc21	Pf growth 48h 1.3µM, Pf growth 96h 1µM
